Source: PubChem BioAssay (National Center for Advancing Translational Sciences (NCATS))
MARV entry inh: blocks Marburg virus binding to or entry into cells; Marburg virus pseudotyped entry inhibition, cell reporter; Potency, µM (top dose mostly 37.8 µM), for inactives: at the top dose activity change, negative = inhibition, hits mostly inhibitors; 300,000 tested, 1.8% active; AID 540276; calls by dose curve; tested in HEK293 cells
FMDV antiviral: antivirals against foot and mouth disease virus; FMDV antiviral cell-based qHTS; Potency, µM (highest dose often 57.9 µM), inactives show top-dose activity change, negative = inhibition, actives largely listed as inhibitors; 410,000 tested, 1.2% active; calls by dose curve; tested in HEK293T cells; also: read-out not given here; nearly all actives have a fitted effect of over 45% in size
Vaccinia Venus: inhibitors of vaccinia virus (Venus reporter); Vaccinia virus Venus reporter expression, fluorescence; Potency, µM (doses to about 36.5 µM), for inactives: at the highest dose activity change, negative = inhibition, most hits filed as inhibitors; 330,000 tested, 0.46% active; AID 720580; calls by dose curve; tested in A549 cells; also: nearly all actives have a fitted effect of over 30% in size
LASV entry inh: blocks Lassa virus binding to or entry into cells; Lassa virus pseudotype entry inhibition, cell reporter; Potency, µM (doses to about 37.9 µM), for inactives: top-dose activity change, negative = inhibition, actives largely listed as inhibitors; 300,000 tested, 1.2% active; AID 540256; calls by dose curve; tested in HEK293 cells; also: nearly all actives have a fitted effect of over 50% in size
Vaccinia mCherry: vaccinia inhibition (mCherry reporter). Vaccinia virus mCherry reporter infection, fluorescence. Potency, µM (top dose mostly 36.5 µM), without a hit: at the top dose activity change, negative = inhibition, hits mostly inhibitors. 310,000 tested, 0.63% active; calls by dose curve; tested in A549 cells; also: nearly all actives have a fitted effect of over 35% in size
An asterisk follows results filed as active; i = inactive; u = inconclusive; x = not tested or not shown; [ ] = remark or other dose. Rows were chosen to be rich in hits. Some 3.2% of all compounds tested hit in one or more screens of this group. % is scaled to controls: 0 for no effect and ±100 for the full control effect; potency is read from the fitted curve at half-maximal effect.

SMILES	MARV entry inh	FMDV antiviral	Vaccinia Venus	LASV entry inh	Vaccinia mCherry
COc1ccc(CC(=O)Nc2cccc(S(=O)(=O)N3CCCCCC3)c2)cc1OC	u	u	-28%	4.5µM*	u
CS(=O)(=O)c1ccc(C(=O)OCC(=O)NC23CC4CC(CC(C4)C2)C3)cc1[N+](=O)[O-]	u	35µM*	u	-8%	u
Cc1ccc(-n2nnnc2-c2cnn(-c3ccc(F)cc3)c2C(F)(F)F)cc1	u	u	x	15µM*	x
O=C(C[C@H]1C[C@H](C(=O)N2CCCCC2)[C@@]2(CCc3ccccc3)c3[nH]c4ccc(Cl)cc4c3CCN2C1=O)NCCCn1ccnc1	x	u	11µM*	x	-20%
CCC1C(=O)NCCN1Cc1ccc2c(c1)CN(Cc1ccc(F)c(OC)c1)CCO2 (stereo not given)	x	-17%	5%	x	-8%
CN1C2CCC1CC(OC(c1ccccc1)c1ccc(Cl)cc1)C2 (stereo not given)	3.2µM*	x	x	x	x
CC1CCN(C(C)C(=O)Nc2ccccc2-c2ccccc2)CC1 (stereo not given)	12µM*	u	-8%	-4%	-13%
N#Cc1ccccc1CCN1C(=O)c2ccccc2C1=O	1%[46.1 µM]	22%	-14%	3%[46.1 µM]	-2%
O=C(C[n+]1cccc(Cl)c1)c1ccc(F)cc1	x	x	-9%	x	17%
C=CCN(c1ccccc1)S(=O)(=O)c1cccc(C(=O)Nc2ccncc2)c1	u	22µM*	-16%	u	-6%
Cc1ccc2c(c1)Cc1nc3ccccc3nc1-2	6.3µM*	-72%	-6%	u	i
COc1cc([C@@H](NC(=O)C(F)(F)F)C2CCCCC=C2c2ccccc2)cc(OC)c1OC (stereo not given in full)	10%[14.2 µM]	x	x	-12%[14.3 µM]	x
CCOc1ccc(CCNC(=O)c2cnc3sc(N4CCCC4)nn3c2=O)cc1	x	28µM*	u	u	u
CN(C)c1ccc(C2C=C(c3ccc(Cl)cc3OC(F)F)Nc3ncnn32)cc1 (stereo not given)	u	-22%	u	14µM*	x
COc1ccc(C(=O)Nc2ccc3oc(-c4cc(Cl)ccc4Cl)nc3c2)cc1Br	x	-21%	-23%	11%[46.1 µM]	-24%
CC(C)=CCC/C(C)=C/CO/N=C1/C[C@@H](O)[C@@H](O)[C@@H]2[C@@H]3C(=O)N(Cc4ccccc4)C(=O)[C@H]3CC[C@H]12	3%[14.2 µM]	x	x	x	x
O=C(CSc1nnc(-c2ccncc2)n1Cc1ccco1)Nc1nc(-c2ccccc2)cs1	u	18µM*	-30%	-20%	-10%
CCCCC1CN2CCc3c([nH]c4ccccc34)C2(C)C1 (stereo not given)	u	-14%	-1%	1%	i
COc1ccc2[nH]c3c(c2c1)CCN1C(=O)C(CC(=O)NCc2cccc(C(F)(F)F)c2)C[C@H](C(=O)N2CCCCC2)[C@@]31C (stereo not given in full)	-3%	-22%	u	x	u
O=C(O)c1cccc(N/N=C/c2cccc3ccccc23)c1	2µM*	4µM*	-1%	u	-3%
CN(C)c1ccc(N=Cc2cccc3ccccc23)cc1	x	x	5%	x	37%
C=C(C)C1CC=C(C)/C(=N\NC(=S)Nc2ccc(C)cc2)C1 (stereo not given)	u	27%	-28%	13µM*	-11%
CSc1ccc(CCNC(=O)C2CCCN(S(=O)(=O)N(C)c3ccc(F)cc3)C2)cc1 (stereo not given)	x	35µM*	-22%	-18%[46.1 µM]	-7%
Cc1cccc(N2CCN(S(=O)(=O)c3ccc4c(c3)C(C(C)C)C(=O)N4)CC2)c1C (stereo not given)	x	0%	-22%	1.3µM*	u
CCN(CC)c1ccc(/C=C2\C=Cc3ccccc32)cc1	x	x	-4%	x	-4%
SMILES	MARV entry inh	FMDV antiviral	Vaccinia Venus	LASV entry inh	Vaccinia mCherry
Cc1ccc(/C=C/C(=O)Nc2ccccc2C(N)=O)cc1	13µM*	-19%	-14%	u	-2%
CCN(CC)CCCN(C(=O)c1ccc(Br)cc1)c1nc(-c2ccc(OC)cc2)cs1	3.5µM*	-8%	-17%	u	u
O=C1N=C(O)CN1/N=C/C1C=CC(c2ccc([N+](=O)[O-])cc2)O1 (stereo not given)	16%	x	x	x	x
Cc1ccc2c(c1)sc1nc(-c3cc4ccccc4oc3=O)cn12	x	0.32µM*	0%	16%[46.1 µM]	-2%
Cc1cc(S(=O)(=O)Nc2ccc(C(=O)NCC3(N4CCCCC4)CCCCC3)cc2)ccc1F	11µM*	-23%	-5%	u	-14%
Cc1c(C(=O)NCC2COCCO2)cnn1-c1ncc2c(n1)-c1ccccc1CC2 (stereo not given)	x	27%	u	x	u
COc1cc(CN2CCCC(n3cc(C(=O)N4CCCCC4)nn3)C2)cc2c1OCO2 (stereo not given)	x	-7%	-4%	x	0%
COc1ccc(CC2C(=O)NC(C)C(=O)N(C)C3C(=O)N(C)C(Cc4ccc(O)c(c4)Oc4ccc(cc4)C3O)C(=O)NC(C)C(=O)NC(C)C(=O)N2C)cc1 (stereo not given)	u	u	0.089µM*	u	0.32µM*
CCCNCC1COc2ccccc2O1 (stereo not given)	12%	21%	x	-5%	x
FC(F)(F)c1cccc(N2CCN(c3ncnc4c3nc3n4CCCC3)CC2)c1	x	20µM*	-23%[7.34 µM]	-1%[46.1 µM]	-28%[7.34 µM]
O=C1/C(=C/c2ccc(N3CCOCC3)o2)SC(=Nc2ccccc2)N1CCc1c[nH]c2ccccc12	u	-16%	20%	7.1µM*	u
COc1cccc(N2CCc3c(C)nc4ccc(Cl)cc4c32)c1	11µM*	u	u	u	-17%
COc1ccc(-c2nc(-c3ccc(NC(=O)c4ccncc4)cc3)no2)cc1OC	u	8.9µM*	-13%	-19%	4%
COc1ccc(NS(=O)(=O)c2ccc(C(=O)N3CCN(Cc4ccccc4)CC3)cc2)cc1	x	u	-26%	x	-22%
CCCC(=O)NC(c1ccc(C)cc1)c1ccc2cccnc2c1O (stereo not given)	2.8µM*	-16%	u	u	u
CC(=O)N1CCc2c(sc3c2c(=O)n(-c2ccccc2)c(=O)n3CC(=O)Nc2ccccc2)C1	x	27%	8%	u	-7%
O=C(CN1C(=O)NC2(CCCC2)C1=O)NCCc1ccc(F)cc1	1%	-11%	-10%	-9%	i
COc1ccc(Nc2cc(C(=O)NCCCN3CCN(c4ccc(OC)cc4)CC3)c3ccccc3n2)cc1	x	40µM*	u	u	u
Cc1cccc(NC(c2cccc(Cl)c2)c2ccc3cccnc3c2O)n1 (stereo not given)	u	-12%	u	10µM*	u
CCn1cc(C(=O)O)c(=O)c2c1CC(N1CCNCC1)=C(F)C2	-7%	x	x	x	x
C=CCn1c(SCc2c(C)noc2C)nc2sc3c(c2c1=O)CCCCC3	u	u	x	-25%	x
C(=N\Nc1nc2ccccc2s1)/c1ccccn1	u	3.5µM*	u	0.89µM*	13µM*
O=C(Cc1ccccc1)Nc1cccc([N+](=O)[O-])c1	7%	9%	x	3%	x
